{"source": "PubChem BioAssay (NCI)", "note": "This is part of a sample that, as a whole, favours compounds with a hit. Of some 83,000 tested, about 20% had one in any assay.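 Single-dose data. Exposure time 48 hours. Values below 10 considered active.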 The source made the active and inactive calls."}
{"system": "NCI-H322M lung", "assay": "NCI-60 one-dose screen, 48 h (100 = growth as untreated, 0 = no growth, -100 = all killed)", "conditions": "10 µM unless noted"}
{"compound": "Clc1ccc2oc3c(NCCCN4CCOCC4)c4ccccc4nc3c2c1", "growth": "21.6% (inactive)"}
{"compound": "CN(C)c1ccc(/C=C2\\Cc3c(F)ccc(Br)c3C2=O)cc1", "growth": "85.6% (inactive)"}
{"compound": "O=C(N/N=C/c1ccc([N+](=O)[O-])s1)c1[nH]c2ccc(Br)cc2c1-c1ccccc1", "growth": "54.9% (inactive)"}
{"compound": "CC(O)C(NC(=O)C1CCCN1C(=O)CNC(=O)C1CC(=O)NCC(=O)NC(Cc2c[nH]c3ccccc23)C(=O)NC(Cc2ccc(O)cc2)C(=O)NCC(=O)NC(CO)C(=O)NC(CCC(N)=O)C(=O)NC(Cc2c[nH]c3ccccc23)C(=O)N1)C(=O)NCC(=O)NC(CCC(N)=O)C(=O)NC(CCCNC(=N)N)C(=O)NC(CC(=O)O)C(=O)O", "note": "(stereo not given)", "growth": "95.2% (inactive)"}
{"compound": "O=C(CN1CCOCC1)NNc1ncnc2ccccc12", "growth": "102% (inactive)"}
{"compound": "N#Cc1c(-c2ccc(Cl)cc2)nc(SCc2ccccc2)nc1N1CCNCC1", "growth": "79.6% (inactive)"}
{"compound": "Cn1cc(-c2cc(N)n3nc(-c4cn(C)c5ccc(F)cc45)cc3n2)c2cc(F)ccc21", "growth": "71.2% (inactive)"}
{"compound": "CS(=O)(=O)c1ccc(-c2nc3ccccn3c2/C=N/Nc2nc(-c3ccc(Cl)cc3)cs2)cc1", "growth": "111% (inactive)"}
{"compound": "O=c1/c(=C\\c2ccc(-c3ccccc3)o2)sc2nc(-c3ccccc3)nn12", "growth": "105% (inactive)"}
{"compound": "Cc1nc(-c2cc3ccccc3oc2=O)ccc1C(=O)/C=C/c1ccccn1", "growth": "86.3% (inactive)"}
{"compound": "Nc1c(C(=O)Nc2ccc(C(F)(F)F)cc2)sc2nc(-c3cnccn3)cc(-c3cccs3)c12", "growth": "81.8% (inactive)"}
{"compound": "O=C1Nc2cc(Cl)ccc2/C1=C\\c1ccc(OCc2ccc(Br)cc2F)cc1", "growth": "-23.8% (active)"}
{"compound": "C=CCSc1ccc2c(c1)C(N1CCNCC1)=Nc1ccccc1O2", "growth": "85.6% [8.25 µM] (inactive)"}
{"compound": "COc1ccc(NC2=CC(=O)C(C)=C(C)C2=O)cc1", "growth": "103% (inactive)"}
{"compound": "CS(=O)(=O)c1ccc(-c2nc3ccccn3c2-c2nc3ccc([N+](=O)[O-])cc3[nH]2)cc1", "growth": "92% (inactive)"}
{"compound": "CCOC(=O)c1c(Nc2ccccc2)nn2c(-c3ccco3)c(C#N)cnc12", "growth": "96.8% (inactive)"}
{"compound": "COc1ccc(NC(=O)c2sc3nc(-c4cnccn4)cc(-c4cccs4)c3c2N)cc1", "growth": "82.3% (inactive)"}
{"compound": "CC(=O)c1ccc(Nc2nc(SC(C)C)nc(-c3ccccc3)c2C#N)cc1", "growth": "98.7% (inactive)"}
{"compound": "COc1ccc(N/N=C/c2c(-c3ccc(S(C)(=O)=O)cc3)nc3ccccn23)cc1", "growth": "50% (inactive)"}
{"compound": "O=C1C2=C(C(=O)c3c(O)cccc31)C(c1ccco1)c1sc(=O)[nH]c1S2", "note": "(stereo not given)", "growth": "-97.7% (active)"}
{"compound": "COc1ccc(/C=C2\\SC(=Nc3cc(C)on3)NC2=O)cc1", "growth": "97.7% (inactive)"}
{"compound": "COc1ccc(-c2nc3ccc(-c4nnc(SCC(=O)Nc5ccc(C(=O)/C=C/c6ccccc6)cc5)o4)cc3[nH]2)cc1OC", "growth": "102% (inactive)"}
{"compound": "O=C(CSc1nnc(-c2ccc3nc(-c4ccc(Cl)cc4)[nH]c3c2)o1)Nc1ccc(C(=O)/C=C/c2ccc(Cl)cc2)cc1", "growth": "95.4% (inactive)"}
{"compound": "OC1CCN(CCCOc2c3ccccc3nc3c2oc2ccccc23)CC1", "growth": "-17% (active)"}
{"compound": "Nc1cc(-c2c[nH]c3ccccc23)nc2cc(-c3c[nH]c4ccccc34)nn12", "growth": "80.8% (inactive)"}
{"compound": "N[C@@H](Cc1cn(-c2c3ccccc3nc3ccccc23)nn1)C(=O)O", "growth": "98.3% (inactive)"}
{"compound": "CCN1CCN(S(=O)(=O)c2oc(-c3ccc(Cl)cc3)nc2C#N)CC1", "growth": "96.5% (inactive)"}
{"compound": "OC1CCc2c(-c3ccc4ncnc(N5CCc6cc(F)c(Cl)cc65)c4c3)cncc21", "note": "(stereo not given)", "growth": "15% (inactive)"}
{"compound": "O=C(N/N=C/c1ccc([N+](=O)[O-])o1)c1[nH]c2ccc(Br)cc2c1-c1ccccc1", "growth": "41.2% (inactive)"}
{"compound": "N#Cc1ccc(C(=O)CSc2nc(Nc3ccc(S(N)(=O)=O)cc3)c3ccccc3n2)cc1", "growth": "107% (inactive)"}
{"compound": "COc1cc(/C=C/C(=O)c2cc(OC)c(OC)c(OC)c2)ccc1Oc1nc(NCCO)nc(N2CCOCC2)n1", "growth": "24% (inactive)"}
{"compound": "NC(=O)c1c(NC(=O)c2ccc(C3CCCCC3)cc2)sc2c1CCC(=O)C2", "growth": "97.8% (inactive)"}
{"compound": "COc1cc2nc(-c3ccc(C(F)(F)F)cc3)cc(OCCCNCC3CCCO3)c2cc1OC", "note": "(stereo not given)", "growth": "57.2% (inactive)"}
{"compound": "Nc1c(C(=O)c2ccc(Br)cc2)oc2nc(-c3cnccn3)cc(-c3cccs3)c12", "growth": "103% (inactive)"}
{"compound": "Cc1sc2c(c1C)c(=O)nc1c(-c3nc(-c4ccc(F)cc4)no3)n[nH]n12", "growth": "103% (inactive)"}
